Among the data in PubChem BioAssay are inhibition and nuclei count values, retold here.

Activity calls are given as the source filed them.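 How the source made its calls: active means visually confirmed hit in the image check and inhibition above 20%; inconclusive means visually confirmed hit but inhibition not above 20%; inactive means no visual hit in the image check.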

This assay can be described thus: endothelial E-selectin expression blockers – imaging, HUVEC, immunofluorescence, MLSMR starter and 10KST1 sets, primary screen (AID 487).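 On inhibition: signal is fraction of cell area covered by stained E-selectin grains.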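 On nuclei count: 100% = median nuclei count of all wells on the same plate.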 Conditions: HUVEC TNFalpha-induced E-selectin immunofluorescence imaging, at 2 µM; inhibition: stronger effect = higher value; nuclei count: measured here: cell number, toxicity.
On to `CCN(CC)CCn1c(O)c(N=O)c2ccccc21`, for which the inhibition (in general, the drop in the measured response relative to a control, in per cent) is -9% (inactive) and the nuclei count is 111%.
In the same order, the values of `Cc1ccc2nc(NCc3ccccc3)[nH]c2c1` are -217% (inactive) and 171%.
Turning to `COc1cccc(-c2nc(NC(C)(C)C)c3ccccc3n2)c1O`, the nuclei count came out at 141% and the inhibition is -39.6% (inactive).
In the same order, the values of `O=C1C2ON(c3ccccc3)C(c3ccncc3)C2C(=O)N1c1ccc(Br)cc1` (stereo unspecified) are 148% and -22.2% (inactive).
`CCC(=O)O[C@@H]1CC(=O)O[C@H](C)CC=CC=C[C@@H](O)[C@H](C)C[C@H](CC=O)[C@H](O[C@H]2O[C@H](C)[C@@H](O[C@H]3C[C@@](C)(O)[C@@H](OC(=O)CC)[C@H](C)O3)[C@H](N(C)C)[C@H]2O)[C@H]1OC`: the inhibition is -105% (inactive) and the nuclei count turned out to be 120%.
The matching figures for `O=C1CC(N(O)C2CC(=O)N(Cc3ccccc3)C2=O)C(=O)N1Cc1ccccc1` (stereo unspecified): -15% (inactive) and 88.9%.
The matching figures for `CC1(C)CC(NC(=O)C23CCC(C)(/C(=N/O)C2)C3(C)C)CC(C)(C)N1` (stereo unspecified): -45.2% (inactive) and 179%.
In the same order, the values of `O=c1[nH]c(-c2ccccn2)nc2ccccc12` are -102% (inactive) and 126%.
For `Cc1nnc(SCC2=C(C(=O)O)N3C(=O)[C@@H](NC(=O)Cn4cnnn4)[C@H]3SC2)s1`, the inhibition was -103% (inactive) and the nuclei count came to 125%.
The matching figures for `O=C(O)c1cc(=O)c2c(OCC(O)COc3cccc4oc(C(=O)O)cc(=O)c34)cccc2o1`: -78.3% (inactive) and 106%.
`c1ccc(-c2nc(NCC3CCCO3)c3ccccc3n2)nc1` (stereo unspecified): the inhibition is -106% (inactive) and the nuclei count amounted to 173%.
The matching figures for `CC[C@H]1OC(=O)C[C@@H](O)[C@H](C)[C@@H](O[C@@H]2O[C@H](C)C[C@H](N(C)C)[C@H]2O)[C@@H](CC=O)C[C@@H](C)C(=O)C=C[C@]2(C)O[C@H]2[C@@H]1C`: -120% (inactive) and 116%.
In the same order, the values of `CC(C)NCC(O)COc1cccc2[nH]ccc12` (stereo unspecified) are -58% (inactive) and 126%.
Take `Cc1ccc2cc(CN(C(=O)c3ccco3)c3ccccc3C)c(=O)[nH]c2c1`: the inhibition is -73.2% (inactive) and the nuclei count is 116%.
The matching figures for `CN1CCN(Cc2c(O)ccc3c(-c4ccccc4)cc(=O)oc23)CC1`: -97.7% (inactive) and 124%.
The matching figures for `Cc1cc(N2C(=O)C(=O)/C(=C(/O)c3ccccc3)C2c2cccc(Br)c2)no1` (stereo unspecified): -43.8% (inactive) and 93.2%.
The matching figures for `COc1ccc(C(=O)Nc2nc(N)n(-c3ccccc3)n2)cc1OC`: 8.6% (inactive) and 154%.
In the case of `Cc1ccc(N2C(=O)C3ON(c4ccccc4)C(c4ccncc4)C3C2=O)cc1` (stereo unspecified), the nuclei count turned out to be 142% and the inhibition is -70.5% (inactive).
